# Compound activity from PubChem BioAssay.
# FMDV inh = foot and mouth disease virus antiviral activity; FMDV antiviral cell-based qHTS; Potency, µM (top dose mostly 57.9 µM), inactives show at the top dose activity change, negative = inhibition, actives largely listed as inhibitors; hit rate 1.2% among 410,000; AID 1159524; calls by dose curve; tested in HEK293T cells; further: read-out not given here; potency means the concentration at half of the fitted maximal effect; nearly all actives have a fitted effect of over 45% in size
# LASV entry inh = inhibitors of Lassa virus binding or cell entry | Lassa virus pseudotype entry inhibition, cell reporter | Potency, µM (doses to about 37.9 µM), for inactives: top-dose activity change, negative = inhibition, usual class: inhibitors | hit rate 1.2% among 300,000 | AID 540256; calls by dose curve; tested in HEK293 cells; further: potency means the concentration at half of the fitted maximal effect; nearly all actives have a fitted effect of over 50% in size
# HCV inh = HCV inhibition | Huh7.5.1 HCVcc-Cre infection, luciferase reporter, 44 h | AID 651820 | Potency, µM (titrated, usually from 41.8 µM), for inactives: at the top dose activity change, negative = inhibition, usual class: inhibitors | hit rate 3.4% among 340,000; active means well fitted inhibition curve with a large enough effect; inconclusive means small, poorly fitted or top-dose-only effect, or another doubt; inactive means no such curve, though single readings can be large or run the other way; further: potency means the concentration at half of the fitted maximal effect
#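 Luciferase read-out (15 sec integration) after a 15 min room-temperature substrate step quantifies HCVcc-Cre infection. Cells, 1,000 per well, had compound added 4 h post-plating, then virus at ~0.5 moi, and were cultured 44 h.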
# MARV entry inh = inhibitors of Marburg virus binding or cell entry; Marburg virus pseudotyped entry inhibition, cell reporter; hit rate 1.8% among 300,000; Potency, µM (titrated, usually from 37.8 µM), without a hit: at the top dose activity change, negative = inhibition, hits mostly inhibitors; calls by dose curve; tested in HEK293 cells; further: potency means the concentration at half of the fitted maximal effect
# HCMV antiviral = inhibitors of human cytomegalovirus. HFF cells, HCMV-luciferase reporter, 72 h; stronger effect = lower value. activity change, negative = inhibition, % at 57.5 µM. hit rate 4.5% among 410,000. AID 1259415; in the data active means activity change below about -60%; inconclusive means no clear call, values can overlap the other calls; inactive means above about -39%
#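 Steps: HFFs plated, 16 h 37C; compounds added; HCMV-luciferase added to MOI 1 PFU/cell; 72 h 37C; OneGlo reagent, 5 min room temperature; luminescence read, normalized to controls.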
# * = called active by the depositor; u = inconclusive; x = no result given; + = active, no number; ! = not confirmed by another sample; [ ] = remark or other dose. Hits are enriched below; roughly 7.9% of the tested compounds scored in any of these assays. On the % scale 0 is the no-effect control and ±100 the full control effect.
SMILES,FMDV inh,LASV entry inh,HCV inh,MARV entry inh,HCMV antiviral
CC(C)(C)c1ccc(Oc2ccc(N)cn2)cc1,u,x,3.98µM*,x,-71.7*
COc1ccc(Cl)cc1NC(=O)Cn1ncc2c3ccccc3n(Cc3ccccc3)c2c1=O,5.1%,10.8%[46.1 µM],x,23.8%[46.1 µM],-67.9*
Cn1c(=O)oc2cc(NC(=O)CCl)ccc21,u,x,u,x,-105.5*
CC(/C=N/NC(=O)c1nnn(-c2nonc2N)c1C(C)C)=C\c1ccccc1,15.8%,x,10µM*,x,-31.9
Cc1nc2ccc(NS(=O)(=O)c3ccc(F)c(F)c3)cc2s1,-22.9%,x,-11.1%,x,-18.5
Cc1ccc(NC(=S)NC(NC(=O)c2ccccc2)C(Cl)(Cl)Cl)c(C)c1 (stereo not drawn),u,u,u,u,-67.9*
CC1CC(C)CN(C(=O)c2ccc3c(=O)n(Cc4ccc5c(c4)OCO5)c(=S)[nH]c3c2)C1 (stereo not drawn),-26.5%,4.3%,-9.3%,17.2%,-80.6*
CCn1nnnc1NC(=O)c1cccc(OC)c1,47.8%,x,-3.0%,u,146.2
COc1ccc(C2=CC(=O)N(CCN)C2)cc1,x,x,x,x,3.5
NC1=NC(c2ccc(Br)cc2)n2c(nc3ccccc32)N1 (stereo not drawn),10.2%,0.6%[46.1 µM],9.1%,-14.2%[46.1 µM],u
CCCCCCCCNC(=O)CC(NS(=O)(=O)c1ccc(NC(C)=O)cc1)C(C)C (stereo not drawn),11.7%,2.06µM*,14.7%,7.7%,-16.3
CCOc1ccc(CNC(=O)c2ccc(-c3nc(CS(=O)(=O)c4ccccc4)c(C)o3)cc2)cc1,-10.1%,39.1%[46.1 µM],x,x,-34.2
CC#CCN1C(=O)NC(c2ccccc2)C(C#N)=C1C (stereo not drawn),x,x,x,23.2%[14.2 µM],x
COc1ccc(NS(=O)(=O)c2cc(N)ccc2N2CCCCC2)cc1,15.1%,x,-0.9%,x,-34.5
Cc1nn(C)c(C)c1/C=C/C(=O)c1ccc(Cl)cc1Cl,u,u,7.94µM*,u,-80.9*
CC(C)(C)OC(=O)N1CCC[C@H]1C(=O)N/N=C/c1cccc2nccnc12,22.1%,x,10.2%,x,-12.0
O=C(CCl)N1c2ccccc2OCC1c1ccccc1 (stereo not drawn),17.8µM*,0.2%,10.2%,19.5%,-62.2*
Cc1cccc(C)c1OCC(=O)NNC(=O)CCCn1c(=O)oc2ccccc21,-21.4%,x,2.0%,x,-4.8
O=C(O)CC1SC(=Nc2cccc(O)c2)NC1=O (stereo not drawn),6.4%,26.7%,2.3%,1.1%,-14.2
CCOc1cc(CNCCO)cc(Br)c1OCc1ccccc1Cl,12.6µM*,u,8.91µM*,15.8µM*,-2.8
O=C1O[C@@H](c2ccccc2)C[C@@H](O)[C@H](O)CCCCc2ccccc21,-6.8%,x,x,x,25.5
Cc1ccc(-c2cc(C(F)F)n3ncc(C(=O)N4CCN(c5cccc(C)c5C)CC4)c3n2)cc1,-0.1%,u,31.6µM*,u,88.1
CCOc1cc(CNC2CCCC2)cc(Cl)c1OCc1ccccc1,-12.1%,u,12.6µM*,u,-23.2
O=C(C=Cc1ccccc1Cl)c1ccccc1,14.7%,1.5%[46.1 µM],3.0%,u,-24.1
C=CCN(c1ccccc1)S(=O)(=O)c1cccc(C(=O)O)c1,-20.5%,u,7.3%,13.5%,31.2
SMILES,FMDV inh,LASV entry inh,HCV inh,MARV entry inh,HCMV antiviral
CCCn1c2c(c(O)c(C(=O)Nc3ncccc3C)c1=O)CCCC2,-14.8%,14.1%,11.2µM*,7.8%,u
C=CCN1c2ccccc2[C@]23C[C@@H](C(=O)OC)N(C(=O)CC(C)C)C2=NC(C(=O)OC)=C(C(=O)OC)[C@H]13,-2.7%,x,7.94µM*,u,-5.2
Cc1cc(C)n(C(=O)/C(C#N)=N\Nc2ccccc2[N+](=O)[O-])n1,13.6%,1.1%,14.4%,-17.0%[46.1 µM],-31.2
Cc1cccc(C(=O)N(Cc2ccc(C)o2)C2CCS(=O)(=O)C2)c1 (stereo not drawn),-14.7%,-2.1%,9.5%,-3.9%,3.6
COc1cc(/C=N/NC(=O)Cc2ccccc2)ccc1Oc1ccc([N+](=O)[O-])cc1[N+](=O)[O-],-11.2%,9.2%,14.1µM*,1.8%,-61.5*
CCOC(=O)c1c(C)[nH]c(C(=O)OCc2ccccc2)c1C,22.9%,u,x,u,24.5
COc1ccc(-c2cc(C(=O)Nc3ccn(Cc4ccc(C)cc4)n3)no2)cc1OC,-12.9%,u,x,u,-11.9
O=[N+]([O-])c1ccc(N2CCCCC2)cc1N1CCOCC1,1.9%,u,7.4%,-13.8%,0.6
Clc1nccnc1N/N=C/c1ccc(Br)cc1,58.2%,x,-5.5%,x,69.9
O=C(c1ccc2c(=O)n(Cc3ccc(Cl)cc3)c(=S)[nH]c2c1)N1CCCC1,-18.0%,x,13.3%,x,29.4
Cc1nn(-c2ccccc2)c(C)c1/C=N/n1c(-c2ccc(C(C)(C)C)cc2)n[nH]c1=S,-8.1%,0.112µM*,u,-25.7%,-17.7
Cc1cc2ncn(/N=C/c3ccc([N+](=O)[O-])o3)c2cc1C,x,-11.1%,11.2µM*,u,-62.5*
COc1cccc(OC)c1OCCNCC1COc2ccccc2O1 (stereo not drawn),-28.1%,-5.9%,u,12.6µM*!,-1.8
O=C(N/N=C/c1ccc(O)cc1)/C(=C/c1ccccc1)CCO,3.6%,-4.5%,1.4%,7.2%,10.9
CCc1ccc(NC(=O)COCc2cc(-c3ccc(F)cc3)on2)cc1,5.2%,10.0%[46.1 µM],x,9.1%[46.1 µM],26.9
CC1=C(C(=O)Nc2cccc(C(=O)NCc3ccccc3C)c2)SCCO1,-2.0%,x,u,x,-15.3
O=C(/C=C/c1cn(CC(O)CN2CCCCC2)c2ccccc12)c1ccccc1 (stereo not drawn),-6.3%,u,u,u,-84.5*
O=C1c2ccccc2/C(=C\c2ccc3[nH]ccc3c2)N1c1ccccc1,24.3%,x,u,x,-66.5*
Cc1c(C(=O)Nc2nc(-c3ccccn3)cs2)oc2ccccc12,1.4%,x,2.82µM*,x,x
C=C(C)C(=O)OC[C@@H]1CCC[N@+]2(C)CCCCC12 (stereo partly drawn),-10.1%,x,x,x,x
Cc1ccc(S(=O)(=O)N(C)c2c(C)ccc(S(=O)(=O)NC(C)(C)C)c2C)cc1,7.0%,u,-24.1%,u,u
CCn1c(SCC(=O)Nc2nccs2)nnc1-c1ccc(S(=O)(=O)N2CCCCCC2)cc1,u,u,u,u,-31.6
Cc1nn(C)c(Oc2ccccc2)c1CCNS(=O)(=O)c1ccc(Cl)cc1,-12.6%,-23.2%,10µM*,-19.3%[46.1 µM],-74.9*
COc1ccccc1CCc1nc2ccccc2n1C1CCN(C(=O)c2cn3ccsc3n2)CC1,8.0%,x,x,x,x
COc1cc(C2c3c(-c4ccccc4O)n[nH]c3C(=O)N2CCO)ccc1OCc1ccccc1 (stereo not drawn),-27.3%,u,x,u,-11.3
Cc1ccc(NC(=O)c2ccco2)c(NC(=O)c2cccs2)c1,x,2.3%,11.2µM*,5.5%,14.6
CCCOC(=O)c1ccc(NC(=O)c2ccccc2[N+](=O)[O-])cc1,43.2%,x,u,x,-99.7*
C[C@H](N)Cc1c[nH]c2ccc(OCc3cccs3)cc12,-8.2%,x,x,20.6µM*,x
CCOC(=O)C1CCCN(C(=O)c2cccs2)CC1 (stereo not drawn),-5.7%,x,x,x,-15.6
